From PubChem BioAssay (NCI)
This is part of a sample that, as a whole, favours compounds with a hit. Of some 83,000 tested, about 20% had one in any assay.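 Step 1: grow cells in 96-well plates. Step 2: add test compound at a single concentration. Step 3: incubate 48 h. Step 4: record percent growth.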 Values without a mark were called inactive. Activity calls are given as the source filed them. The calls were made as follows: active = growth percent below 10; inactive = the rest.

Tests used:
Experiment in all cases: NCI-60 one-dose screen, 48 h (100 = growth as untreated, 0 = no growth, -100 = all killed)
Settings in all cases: 10 µM unless noted
RPMI-8226 leukemia = test system: RPMI-8226 leukemia
OVCAR-8 ovarian = test system: OVCAR-8 ovarian
OVCAR-5 ovarian = test system: OVCAR-5 ovarian
OVCAR-4 ovarian = test system: OVCAR-4 ovarian
SK-OV-3 ovarian = test system: SK-OV-3 ovarian
IGROV1 ovarian = test system: IGROV1 ovarian
OVCAR-3 ovarian = test system: OVCAR-3 ovarian
HS 578T breast = test system: HS 578T breast
NCI/ADR-RES ovarian = test system: NCI/ADR-RES ovarian
T-47D breast = test system: T-47D breast
BT-549 breast = test system: BT-549 breast
MDA-MB-435 melanoma = test system: MDA-MB-435 melanoma
SW-620 colon = test system: SW-620 colon
MCF7 breast = test system: MCF7 breast
HCT-116 colon = test system: HCT-116 colon
HCC-2998 colon = test system: HCC-2998 colon
KM12 colon = test system: KM12 colon
SR leukemia = test system: SR leukemia

Row | SMILES | growth (RPMI-8226 leukemia) | growth (OVCAR-8 ovarian) | growth (OVCAR-5 ovarian) | growth (OVCAR-4 ovarian) | growth (SK-OV-3 ovarian) | growth (IGROV1 ovarian) | growth (OVCAR-3 ovarian) | growth (HS 578T breast) | growth (NCI/ADR-RES ovarian) | growth (T-47D breast) | growth (BT-549 breast) | growth (MDA-MB-435 melanoma) | growth (SW-620 colon) | growth (MCF7 breast) | growth (HCT-116 colon) | growth (HCC-2998 colon) | growth (KM12 colon) | growth (SR leukemia)
1 | COP(=O)(OC)C(c1ccccc1)(c1ccccc1)c1ccccc1 | 87.5% | 94.6% | 101% | 93.2% | 108% | -9.3% (active) | 86.7% | 94.5% | 95.9% | 88.8% | 117% | 91.2% | 98.1% | 103% | 73.1% | 114% | – | –
2 | Fc1ccc(-c2nn3c(-c4cc(C(F)(F)F)cc(C(F)(F)F)c4)nnc3s2)cc1 | 95.6% | 20% | 95.1% | 21.7% | -36.1% (active) | 21.6% | 12.7% | 24.8% | 40.9% | 51.8% | – | 76.3% | 65.8% | 68.7% | -17.3% (active) | – | 77.5% | –
3 | COc1cc(/C=C/C(=O)CC(=O)/C=C/c2ccc(OC(=O)CCNC34CC5CC(CC(C5)C3)C4)c(OC)c2)ccc1OC(=O)CCNC12CC3CC(CC(C3)C1)C2 | -30.4% (active) | 14.7% | 51.8% | 65.3% | 63.8% | 6.65% (active) | -7.82% (active) | 19.3% | 78.4% | 50.8% | -10.7% (active) | -31.2% (active) | 8.69% (active) | 17.8% | -0.854% (active) | 34.1% | 5.79% (active) | –
4 | CCCCc1ccc(C(N)=O)nc1 | 88.6% | 107% | 96.2% | 100% | 99.5% | 19.4% | 107% | -48.3% (active) | 106% | 101% | 97.8% | 106% | -90% (active) | 86.9% | 99.4% | 110% | 100% | –
5 | O=C(/C=C/c1cccc(O)c1)c1cccc(-n2cc(-c3ccccc3)[nH]c2=O)c1 | -45.4% (active) | 9.12% (active) | -9.18% (active) | 20.2% | 106% | -30.5% (active) | -28% (active) | 46% | 3.96% (active) | 21.1% | 7.56% (active) | 33.8% | -32.1% (active) | 6.52% (active) | -67.7% (active) | -44.2% (active) | -73.3% (active) | –
6 | CCSCC1CC(O)(c2ccccc2)C(c2ccccc2)C(c2ccc(Cl)cc2)O1 (stereo not drawn) | 4.54% (active) | -11.2% (active) | 24.7% | 33.8% | 9.49% (active) | 32.6% | -26.4% (active) | -11% (active) | 17.1% | -7.67% (active) | – | -17.3% (active) | 1.98% (active) | 0.0329% (active) | 1.69% (active) | 17.9% | -31.2% (active) | –
7 | O=C1NC(=S)S/C1=C\c1cc(Br)ccc1O | – | 103% | – | 115% | 91.3% | – | 103% | – | 102% | 82.9% | 104% | 105% | 97.6% | 106% | 103% | 103% | 90.6% | 95.7%
8 | O=C(Nc1nn2c(-c3cc(C(F)(F)F)cc(C(F)(F)F)c3)nnc2s1)C1CCCC1 | 20.5% | 12% | 18.6% | 18.8% | 5.54% (active) | 40% | 22.9% | 21.6% | 2.45% (active) | 11.6% | – | 12.5% | 15.5% | 6.67% (active) | -29.7% (active) | – | 11.1% | –
9 | O=C1/C(=C/c2ccc(F)cc2)Cc2ccccc21 | 98% | 101% | 92.6% | 87.7% | 110% | 105% | 110% | 109% | 107% | 103% | 89.6% | 107% | 104% | 27.3% | 87.9% | 89.9% | 106% | –
10 | COc1ccc2c(c1)sc1nc(-c3ccc(N(C)C)cc3)cn12 | 33% | 95.2% | 98.8% | 97.8% | 82.6% | 15.8% | 88.5% | 122% | 76.8% | 68.7% | 99% | 104% | 104% | 84% | 91.7% | 92% | 75.8% | –
11 | COc1cc(/C=C/C(=O)c2c(C)n([O-])c3ccccc3[n+]2=O)cc(OC)c1OC | 9.32% (active) | 30.6% | 80.6% | 46.9% | 58.3% | -15.8% (active) | 59.2% | 43.2% | 43.4% | 34.9% | 27.3% | 46.3% | 43.7% | 20.8% | 30.6% | 60.5% | 61.2% | –
12 | NS(=O)(=O)c1ccc(-n2ncc3c(SCc4ccccc4)ncnc32)cc1 | 91.9% | 96.1% | 99.7% | 104% | 108% | 85.9% | 99.4% | 97.3% | 101% | 91.6% | 91.6% | 106% | 95.5% | 98.7% | 82.7% | 127% | 94.1% | –
13 | CC(C)N(Cc1ccccc1)c1c(Cl)ssc1=O | 115% | 86.7% | 107% | 104% | 93.7% | -9.19% (active) | 92.5% | 109% | 107% | 98.9% | 90.9% | 108% | 110% | 101% | 99.9% | 113% | 106% | –
14 | Cc1cc(=O)[nH]c(/C(=N/Nc2ccccc2)C(=O)c2ccc(Cl)cc2)n1 | 96.6% | 92.8% | 117% | 111% | 98.3% | 17.6% | 97.5% | 83.6% | 106% | 77% | 97.4% | 108% | 94.6% | 90.1% | 86.9% | 109% | 102% | –
15 | COc1ccc(/C=C/C(=O)c2cccc(NS(C)(=O)=O)c2)cc1 | – | – | 94.9% | 81.5% | 110% | 7.92% (active) | 78.1% | 83.2% | 85.2% | 70.6% | 105% | 90% | 50.5% | 50.4% | 21% | 111% | 38.5% | -10.2% (active)
16 | Cc1cc(C(=O)Nc2ccc3cc(CN4CCOCC4)ccc3n2)c(C)n1-c1ccccc1 | -21% (active) | 4.27% (active) | 83.1% | 6.66% (active) | 81.1% | 66.4% | 26.7% | 82.3% | -5.82% (active) | -2.49% (active) | -1.74% (active) | 4.74% (active) | 64.1% | 7.41% (active) | 29.4% | 50.8% | 11% | –
17 | COc1ccc(/C=C2\CCc3ccccc3C2=O)cc1 | 82.1% | 90% | 109% | 89.6% | 102% | 81.8% | 89.6% | 97.3% | 60.5% | 92.5% | 97.9% | 9.53% (active) | 66.9% | – | 94.3% | 80.4% | 44.6% | –
18 | Cc1cccc2nnc(-c3ccccc3)n12 | – | 109% | – | 104% | 121% | 115% | 129% | 146% | 107% | 115% | – | 112% | 112% | 97% | 104% | 102% | 108% | 93%
